Assay results reported in PMC4336329 (PLoS ONE, 2015).
Screen size: about 310,000 compounds; about 14,000 (4.5%) showed an effect of 50% or more. Effects have a minus sign here. What follows is part of a selection rich in strong results, with near analogues and random picks from the rest.

biological target: human ether-à-go-go-related gene (hERG) potassium channel (human, UniProt Q12809); experiment: primary screen, population patch clamp on CHO cells stably expressing hERG; higher = less effect of the substance
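Also: peak tail current of the secondary pulse compared with the same well before compound.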

human ether-à-go-go-related gene (hERG) potassium channel, sequence (Q12809 whole entry, looked up): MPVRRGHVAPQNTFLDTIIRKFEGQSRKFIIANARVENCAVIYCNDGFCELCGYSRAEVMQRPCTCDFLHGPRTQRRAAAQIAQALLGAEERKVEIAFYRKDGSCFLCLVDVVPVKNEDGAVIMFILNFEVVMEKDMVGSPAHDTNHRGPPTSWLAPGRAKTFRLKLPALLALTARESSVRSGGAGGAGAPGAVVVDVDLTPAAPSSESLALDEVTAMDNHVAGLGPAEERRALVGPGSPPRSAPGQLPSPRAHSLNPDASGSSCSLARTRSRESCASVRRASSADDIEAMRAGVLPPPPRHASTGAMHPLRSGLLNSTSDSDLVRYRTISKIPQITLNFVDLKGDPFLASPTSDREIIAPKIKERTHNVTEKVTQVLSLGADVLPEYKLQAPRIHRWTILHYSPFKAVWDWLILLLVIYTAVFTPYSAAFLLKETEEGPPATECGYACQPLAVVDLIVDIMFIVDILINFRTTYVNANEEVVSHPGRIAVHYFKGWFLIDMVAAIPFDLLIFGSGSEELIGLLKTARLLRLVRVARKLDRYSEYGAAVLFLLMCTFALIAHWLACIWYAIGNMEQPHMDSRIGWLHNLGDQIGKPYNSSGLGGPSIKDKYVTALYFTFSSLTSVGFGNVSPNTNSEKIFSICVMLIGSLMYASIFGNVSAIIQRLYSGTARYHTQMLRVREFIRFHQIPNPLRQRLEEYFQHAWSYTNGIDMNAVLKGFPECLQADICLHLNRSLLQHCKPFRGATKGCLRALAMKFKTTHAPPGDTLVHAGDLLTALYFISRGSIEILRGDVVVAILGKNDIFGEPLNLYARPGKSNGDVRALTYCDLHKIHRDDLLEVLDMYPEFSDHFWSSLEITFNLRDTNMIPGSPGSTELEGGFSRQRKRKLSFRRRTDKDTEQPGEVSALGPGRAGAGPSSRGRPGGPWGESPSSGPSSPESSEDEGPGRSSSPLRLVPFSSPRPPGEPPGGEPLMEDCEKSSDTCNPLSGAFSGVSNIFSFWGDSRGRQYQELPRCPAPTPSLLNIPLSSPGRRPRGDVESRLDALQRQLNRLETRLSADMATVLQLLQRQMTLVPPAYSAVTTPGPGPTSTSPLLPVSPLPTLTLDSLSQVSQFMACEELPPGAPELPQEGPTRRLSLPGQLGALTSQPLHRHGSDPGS

| Structure (SMILES) | hERG current change (%, negative = inhibition) at 10uM [%] |
| --- | --- |
| O=C(c1cc2cc([N+](=O)[O-])ccc2oc1=O)N1CCOCC1 | -0.062 |
| CCN1CCN(c2nnc(-c3ccccc3)c3ccccc23)CC1 | -36.8 |
| CCN1CCN(CCCOc2ccc(-c3ccccc3)cc2)CC1 | -71.9 |
| COc1ccc(/C=C/c2nc3sc4c(c3c(=O)o2)CCC4)cc1 | 4.28 |
| O=C(Nc1cc([N+](=O)[O-])ccc1C(=O)NCCN1CCOCC1)c1ccccc1 | -44.9 |
| O=C(NNC1=C(C(=O)C(F)(F)F)CCC1)c1cccc(Cl)c1 | 7.77 |
| CCOC(=O)c1ccc(CNC(=O)CSc2nnc(-c3ccncc3)o2)cc1 | -1.31 |
| COc1ccccc1/C=C/C=N/N1CCN(Cc2ccccc2)CC1 | -8.94 |
| O=S(=O)(NCC(c1ccco1)N1CCN(c2ccc(F)cc2)CC1)c1ccc(F)cc1 (stereo not shown) | -0.721 |
| Cl.Clc1ccc2nc3c(c(-c4ccccc4)c2c1)CNCC3 | -37.3 |
| Cc1sc2nc(C3CC3)nc(N3CCN(C(=O)c4ccccc4F)CC3)c2c1C.Cl | -37.6 |
| CCn1c(CCNC(=O)c2cccs2)nnc1SCC(=O)Nc1cccc(Cl)c1 | -64.5 |
| CCOc1ccc(/C=N/NC(=O)NC23CC4CC(CC(C4)C2)C3)cc1O | -10.9 |
| COCCNC(=O)c1sc2ncn(CC(=O)Nc3ccc(C)c(Cl)c3)c(=O)c2c1C | 10.5 |
| CCCCCn1c(SCC#N)nc2cc(C(=O)NCC3CCCO3)ccc2c1=O (stereo not shown) | -52.7 |
| CS(=O)(=O)c1ccc(C(=O)NC2CCCc3ccccc32)cc1 (stereo not shown) | 20 |
| O=C(Oc1ccccc1)Oc1ccc2c(c1)oc(=O)c1ccccc12 | 16.9 |
| Cc1ccc2[nH]c(=O)c(CN(CCCN3CCOCC3)C(=O)NC3CCCCC3)cc2c1 | -25.7 |
| O=C(Nc1ccc(F)cc1)N1CCN(c2ccc3nnc(-c4ccc(F)cc4)n3n2)CC1 | -73.5 |
| Cc1cc(C(=O)NC2CCCN(Cc3ccc(Cl)cc3)C2)c(C)o1 (stereo not shown) | -11.9 |
| O=C(Nc1cccc(Cl)c1)c1nc[nH]c1C(=O)N1CCc2ccccc2C1 | -15.6 |
| Cc1ccc(-n2cc(CN(C)CCc3cn[nH]c3)c(-c3cccc(C)c3)n2)cc1 | -68 |

| Structure (SMILES) | hERG current change (%, negative = inhibition) at 10uM [%] |
| --- | --- |
| CN1C(=O)N(C)C(=O)C(CCc2ccncc2)(CCc2ccncc2)C1=O | -51.2 |
| COc1ccc(N(C(=O)Cn2nnc(-c3ccc(F)cc3)n2)C(C)C(=O)NC2CCCC2)cc1 (stereo not shown) | -22 |
| CCOc1ccc(CN(C(=O)/C=C/c2ccco2)C2CCS(=O)(=O)C2)cc1 (stereo not shown) | -31.6 |
| OC1CCN(Cc2ccc(OCc3ccccc3)cc2)CC1 | -5.07 |
| COc1cccc(CN2CCN(Cc3cccc4c3OCO4)CC2CCO)c1 (stereo not shown) | -23.2 |
| O=C(CN(Cc1ccccc1)C(=O)CNS(=O)(=O)c1ccccc1)NCc1ccco1 | -0.255 |
| CCCc1noc2c1/C(=N\O)CC(CC(C)SCC)C2 (stereo not shown) | -11.1 |
| CC(C)[C@H](NS(=O)(=O)c1ccccc1)C(=O)OCC(=O)Nc1ccccc1Sc1ccccc1 | 1.98 |
| Fc1ccc(CNCCc2ccccc2F)cc1 | -2.59 |
| CC(=O)c1ccc(N2CCN(C(=O)C3CCCN(S(=O)(=O)c4c(C)[nH]c(=O)[nH]c4=O)C3)CC2)cc1 (stereo not shown) | 23.4 |
| O=C(CNCc1ccncc1)Nc1cc(S(=O)(=O)N2CCCCC2)ccc1Cl | -63.9 |
| Cc1c(NC(=O)CSc2nccn2C)c(=O)n(-c2ccccc2)n1C | 10.9 |
| CC(=O)N(Cc1cc(=O)[nH]c2ccccc12)c1cccc(C)c1 | -8.96 |
| O=C(CN(C1CCCCC1)S(=O)(=O)c1ccccc1)N1CCCC1 | -59.3 |
| CC(=O)N1CCc2cc(S(=O)(=O)CCC(=O)Nc3ccccc3F)ccc21 | 13.3 |
| COCCN(Cc1ccccc1)C(=O)c1cccc(S(=O)(=O)N2CCN(c3ccc(F)cc3)CC2)c1 | -64.6 |
| c1ccc(-n2nnnc2-c2cnc(-c3cccnc3)nc2-c2cccs2)cc1 | -10.6 |
| CCCc1cc(=O)oc2cc(C)cc(OC(C)C(=O)NCC(O)c3ccccc3)c12 (stereo not shown) | 7.42 |
| O=C(c1cccc(F)c1)N1CCCN(C(=O)c2cccc(F)c2)CC1 | -6.95 |
| O=C(COC(=O)c1ccccc1C(=O)c1ccccc1)NCCc1ccc(Cl)cc1Cl | -31.9 |
| CCOC(=O)Cc1csc(NS(=O)(=O)c2ccc([N+](=O)[O-])cc2)n1 | 7.89 |
| CCC(Oc1ccccc1)C(=O)Nc1nnc(S(=O)(=O)N2CCCCC2)s1 (stereo not shown) | 12.8 |

| Structure (SMILES) | hERG current change (%, negative = inhibition) at 10uM [%] |
| --- | --- |
| CCOc1ccc(OCC)c(NC(=O)C2CCCN(S(=O)(=O)c3c(C)n[nH]c3C)C2)c1 (stereo not shown) | 8.8 |
| COc1ccccc1NC(=O)N1CCN(c2ccc3nncn3n2)CC1 | -23.1 |
| CCCc1nc(SCc2ccccn2)c2c(=O)n(C)c(=O)n(C)c2n1 | -59.1 |
| CCCOc1ccc(C(O)(CCC)CCN2CCCCC2)cc1 (stereo not shown) | -56.1 |
| COc1cc(SC)ccc1C(=O)N1CCN(Cc2ccccc2)CC1 | -62.7 |
| COc1cccc(N2CCN(CC(=O)Nc3ccc(S(=O)(=O)N4CCCCCC4)cc3)CC2)c1 | -21.9 |
| CC12CCC(=O)N1c1ccccc1C(=O)N2c1ccccc1 (stereo not shown) | -9.9 |
| CCOC(=O)C(=CNc1cccnc1Oc1ccc(C)c2c1CCC2)C(=O)OCC | -5.67 |
| CCOc1cc(/C=N/NC(N)=O)cc(Br)c1OCC(=O)Nc1cccc2ccccc12 | 18.4 |
| CCCCc1cn([C@@H](CCCCN)C(=O)N2CCNCC2)nn1.Cl | 18.8 |
| CCNc1nc(NCC)nc(N/N=C/c2ccc(OC)cc2)n1 | 6.24 |
| O=C(CSc1nnc(-c2ccncc2)n1Cc1ccco1)c1ccc(Cl)cc1 | -46 |
| CSc1ccc(/C=C(\NC(=O)c2ccc(C)cc2)C(=O)NN)cc1 | -10.9 |
| O=C(NNS(=O)(=O)c1ccccc1[N+](=O)[O-])c1cc2ccccc2cc1O | -10.9 |
| CC(NC(=O)c1ccc(Cl)cc1)c1nnc(SCC(=O)NC2=NCCS2)n1C (stereo not shown) | 22.3 |
| O=S(=O)(c1ccc(S(=O)(=O)N2CCN(C/C=C/c3ccccc3)CC2)cc1)N1CCCC1 | 11.6 |
| Cc1ccc(C(=O)C2CCN(S(=O)(=O)c3c(C)noc3C)CC2)cc1 | -67.3 |
| O=C(NC1=NCCS1)c1cc2ccccc2o1 | -23.8 |
| COc1ccccc1NS(=O)(=O)c1ccc(C(=O)NCC(c2ccccc2OC)N(C)C)cc1 (stereo not shown) | -0.121 |
| CSCC(=O)N1CCCC(CNC(=O)c2ccc(-c3ccccc3)cc2)C1 (stereo not shown) | -28.5 |
| CC(=O)c1ccc(OC(=O)C2CSC3(C)CCC(=O)N23)cc1 (stereo not shown) | 12.4 |
| CCOC(=O)N1CCN(CC(=O)Nc2cccc(Br)c2)CC1 | -18.9 |

| Structure (SMILES) | hERG current change (%, negative = inhibition) at 10uM [%] |
| --- | --- |
| COc1ccc(CNC(=S)NCc2ccc(OC(C)C)cc2)cc1 | -3.86 |
| Cc1ccccc1C1=NCC(=S)Nc2ccc(Cl)cc21 | 0.98 |
| C[n+]1c(-c2ccccc2)cc(-c2ccc(Cl)cc2)cc1-c1ccccc1.[O-][Cl+3]([O-])([O-])[O-] | -84.1 |
| CC(C)NC(=O)CN1C(=O)NC(CCc2ccccc2)C1=O (stereo not shown) | 5.75 |
| CN1CCN(S(=O)(=O)c2cc(C(F)(F)F)ccc2Cl)CC1.Cl | 10.4 |
| Cc1ccc(N(CC(O)Cn2c3ccccc3c3ccccc32)S(C)(=O)=O)cc1 (stereo not shown) | 9.82 |
| Cc1ccc[n+](Cc2ccc([N+](=O)[O-])cc2)c1.[Br-] | 27.1 |
| CCOC(=O)C1(CC2CCCCO2)CCN(Cc2nccn2-c2ccc(OC)cc2)CC1 (stereo not shown) | -5.78 |
| Cc1nn(-c2ccccc2)c2c1C(c1ccc(Cl)cc1)N(c1ccccc1)C(=O)N2 (stereo not shown) | -64.6 |
| C/C=C/c1ccc(OCCCCN2CC(C)CC(C)C2)c(OC)c1.O=C(O)C(=O)O (stereo not shown) | -81.6 |
| Cc1ccc(NC(=O)CSc2ccc(-c3cccnc3)nn2)cc1 | -12.3 |
| O=C(NCCN1CCOCC1)c1cc(-c2cccc(Cl)c2)on1 | -4.73 |
| COc1cc(NC(=O)CS(=O)(=O)c2ccccc2)cc(OC)c1OC | 11.3 |
| CC(C)(C)OC(=O)COc1cc(OCC(=O)OC(C)(C)C)c2c(=O)cc(-c3ccccc3)oc2c1 | -15 |
| CCC(=NCCc1ccccc1)c1c(O)[nH]c(=O)[nH]c1=O | 10.1 |
| CC(C)c1nc(SCc2ccccn2)c2c(=O)n(C)c(=O)n(C)c2n1 | 5.32 |
| CCOC(=O)c1cnc2ccc(OC)cc2c1NCCN1CCOCC1 | -48.5 |
| Cc1nn(Cc2ccc(C(=O)N3N=C(C(F)F)CC3(O)C(F)F)o2)c(C)c1[N+](=O)[O-] (stereo not shown) | -37.3 |
| CC1=C(C)NC(=S)SC1 | 13.9 |
| COC(=O)C(NC(=O)CCC(=O)N[C@@H](C(=O)OC)c1ccccc1)c1ccccc1 (stereo partly shown) | 9.88 |
| COc1cccc(CC2(CO)CCCN(Cc3ccccc3Cl)C2)c1 (stereo not shown) | -31.2 |
| FC(F)(F)c1ccc(N2CCN(c3cc(-c4ccccc4)nc4ncnn34)CC2)nc1 | -65.1 |
